Results filed as inconclusive are left out. A number with no mark means an inactive call. Activity calls are given as the source filed them. Calls come from the whole dose curve.
% is set by controls: 0 for no effect and ±100 for the full control effect.

This experiment can be described thus: qHTS assay to identify small molecule agonists or antagonists of the thyroid stimulating hormone receptor (TSHR) signaling pathway - wild type cell line counter screen (AID 1259384). To be noted: HEK293 wild type, cAMP HTRF counter-screen, active compounds read high; series mostly up to 92.4 µM; cAMP activity change: at the top concentration. An excerpt: U.S. Tox21 Program National Center for Advancing Translational Sciences [NCATS] NIH Chemical Genomics Center [NCGC] U.S. Environmental Protection Agency [EPA] National Institutes of Environmental Health Sciences [NIEHS] National Toxicology Program [NTP] U.S. Food and Drug Administration [FDA] Tox21 Assay Overview: TSHR is the receptor for thyrotropin (thyroid stimulating hormone or TSH), a member of the glycoprotein hormone family. TSH is released by the anterior pituitary gland and is the main regulator of thyroid gland growth and development. Upon binding circulating thyrotropin, a G-protein signal cascade activates adenylyl cyclase and […] cAMP concentration is increased. cAMP is a key second messenger involved extensively in cellular signal transduction pathways associated with the majority of G-protein coupled receptors (GPCRs). The activation of these GPCRs by neurotransmitters, lipids, nucleotides, peptides and hormones results in the activation or the inhibition of plasma membrane-bound adenylate cyclase through heterotrimeric G-proteins. A cell-based TSHR-Hek293 assay can be used to identify TSHR agonists. To eliminate the false positive compounds identified from screening a cell-based TSHR-Hek293 cell line, cAMP assay in a wild type Hek293 cells was used as a counter screening.
Tox21 Assay Protocol Summary: Hek293 cells (wild type) were dispensed at 800 cells/4 uL/well in 1536-well white plates using a Multidrop dispenser. After the assay plates were incubated at a 37 C/5% CO2 incubator for 18 hrs, 23 nL of compounds dissolved in DMSO, positive controls or DMSO only was transferred to the assay plate by a pin tool, followed by 1 ul medium containing Ro20-1724. After 30 min of incubation at room temperature, 2.5 ul/well of cAMP-d2 and 2.5 ul/well of anti-cAMP-cryptate were added respectively into the assay plates using a Flying Reagent Dispenser. The plates were incubated at room temperature for 1 hr. The fluorescence intensity in the plates was measured using an Envision plate reader. Each test compound was measured at 15 concentrations and in triplicates.
A general note: qHTS replaces the single test concentration by a dilution series.
With `CCCCCCCCCCCCCCO`, the call was inactive. The same measure, in the same setting: in the case of `CCCCC(CC)COC(=O)CCCCC(=O)OCC(CC)CCCC` (stereo not given) it was “inactive”; in that of `CCCCCCCCCCCCS`, “inactive”; in that of `CCOC(=O)NNc1nncc2ccccc12`, “inactive”. Still for that read-out and setting: in the case of `Nc1ccccc1[N+](=O)[O-]` it was “inactive”. Same read-out and setting: under `O=C(O)c1ccccc1C(c1ccc(O)cc1)c1ccc(O)cc1` stands “inactive”. For `CCCCOC(=O)COc1ccc(Cl)cc1Cl`, the compound was called inactive. On the same count and under the same terms, in the case of `O=C(O)c1ccc(C(=O)O)cc1` it was “inactive”; in that of `COc1ccc(Nc2ccccc2)c(C)c1`, “inactive”; in that of `CCCCC(CC)COC(=O)C(C#N)=C(c1ccccc1)c1ccccc1` (stereo not given), “inactive”.

For the compound `CCCCCC1=CCCC1=O`, the result was inactive. With `Cc1ccc(N(C)C)cc1`, the compound was classed as inactive. The same measure, in the same setting: in the case of `CCCCCCCCCC` it was “inactive”; in that of `CC(=O)OCC(=O)[C@@]12N=C(C)O[C@@H]1C[C@H]1[C@@H]3CCC4=CC(=O)C=C[C@]4(C)[C@H]3[C@@H](O)C[C@@]12C`, “inactive”; in that of `CC1CCC(C(C)C)C(O)C1` (stereo not given), “inactive”. On to `O=C(O)c1ccc2c(c1)C(=O)OC2=O`, for which the call was inactive. Same read-out and setting: in the case of `CC(=O)CC(=O)Nc1ccccc1C` it was “inactive”. The same measure, in the same setting: in the case of `FC(F)(F)c1ccc(Cl)c(Cl)c1` it was “inactive”; in that of `CCc1cccc(C)c1N`, “inactive”. In the case of `c1ccc2c(c1)ccc1ccccc12`, the call was inactive.

Turning to `CC(O)COCC(C)O` (stereo not given), the compound was classed as inactive. `O=P(OC(CCl)CCl)(OC(CCl)CCl)OC(CCl)CCl`: the compound was called inactive. Turning to `C#C[C@]1(O)CC[C@H]2[C@@H]3CCC4=CC(=O)CC[C@@H]4[C@H]3CC[C@@]21C`, the compound was classed as inactive. In the case of `CCCCCCCCC/C=C/CC1CC(=O)OC1=O` (stereo not given), the outcome was inactive. Same read-out and setting: under `CCCCCC/C(C=O)=C\c1ccccc1` stands “inactive”; under `COc1ccc2cc([C@H](C)C(=O)O)ccc2c1`, “inactive”. On the same count and under the same terms, under `OCC(CO)(CBr)CBr` stands “inactive”; under `C=C(C)C(=O)O[C@H]1C[C@@H]2CC[C@@]1(C)C2(C)C`, “inactive”.

As for `O=C1CCC(N2C(=O)c3ccccc3C2=O)C(=O)N1` (stereo not given), the result was inactive. The same measure, in the same setting: under `CC(C)(C)[C@@H](O)[C@@H](Cc1ccc(Cl)cc1)n1cncn1` stands “inactive”. On to `O=C(O)c1cc(O)c(O)c(O)c1`, for which the “cAMP activity change” value was -8.74% [at 42.5 µM]. Regarding `c1ccc2scnc2c1`, the call was inactive. Regarding `COc1ccc(NC(C)=O)cc1N`, the result was inactive. The same measure, in the same setting: under `CCCCC(CC)COC(=O)CS` (stereo not given) stands “inactive”.

Regarding `C=C(C)C(=O)OCCOCCOCCOC(=O)C(=C)C`, the compound was called inactive. As to `O=C=NCCCCCCN=C=O`, the result was inactive.

Regarding `C=C(C)C(=O)Nc1ccc(Cl)c(Cl)c1`, the compound was classed as inactive.

Consider `C[Si](O[Si](C)(C)C)O[Si](C)(C)C`, for which the compound was classed as inactive. On the same count and under the same terms, in the case of `NNc1nncc2ccccc12` it was “inactive”. With `CCCCCC(N)=O`, the compound was called inactive.
